± gives the standard deviation of the averaged measurements. Over roughly 33,000 sequences, “E-score (rank enrichment, -0.5 to 0.5)” has its median near -0.0075; the highest 2% begin near 0.23. This is one part of a sample in which the highest values are shown more often than they occur.
Tested on: WT Max(13-93) synthetic (M65Nle)
Test: PBM 8-mer E-score (E-score (rank enrichment, -0.5 to 0.5)); higher = stronger preferential binding
Procedure: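 Protein binding microarray (universal PBM chip covering all 10-mers in fixed probe flanks) with chemically synthesized human Max(13-93) bHLH-LZ analogs (not full-length Max) bearing noncanonical residues (hArg, Tha, Aib, Nle at 65) and aromatic Cys staples. Read-out per 8-mer (and its reverse complement): E-score (rank-based enrichment, -0.5 to 0.5) and Z-score of median probe intensity.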

| Sequence | PBM 8-mer E-score |
| --- | --- |
| TGCATTAA | 0.26 ± 0.051 |
| CGTACACG | 0.257 ± 0.018 |
| ATGCGCCA | 0.123 ± 0.11 |
| AACAATTG | 0.128 ± 0.05 |
| GACTGACA | -0.0306 ± 0.026 |
| ACTGAGAC | -0.109 ± 0.043 |
| TGTTAACA | 0.317 ± 0.13 |
| AGCATGTA | 0.238 ± 0.019 |
| GGAGGGTA | 0.0987 ± 0.018 |
| GTAAAATA | 0.0829 ± 0.0054 |
| CATGTCCA | 0.124 ± 0.026 |
| AGAGGCTC | -0.129 ± 0.083 |
| AATGTATC | 0.168 ± 0.036 |
| CGGACGAG | -0.203 ± 0.017 |
| AGGGACAA | -0.0703 ± 0.11 |
| AAACCCTA | 0.253 ± 0.042 |
| CATGCATA | 0.242 ± 0.064 |
| CAATGTGA | 0.179 ± 0.0028 |
| ACCATCCA | 0.0359 ± 0.035 |
| TGATATAA | 0.155 ± 0.021 |
| ACATTGTC | 0.19 ± 0.033 |
| GTATAACA | 0.202 ± 0.035 |
| ATCCATCG | -0.21 ± 0.014 |
| ATGTTTTG | 0.24 ± 0.066 |
| CACGTGGA | 0.4856 ± 0.0019 |

| Sequence | PBM 8-mer E-score |
| --- | --- |
| AAGTGGAG | 0.0727 ± 0.049 |
| AGTGGCAT | 0.077 ± 0.041 |
| CTAAACCC | 0.00702 ± 0.049 |
| GTCATAAC | 0.0805 ± 0.074 |
| CCACGCGG | 0.433 ± 0.024 |
| GATAATCC | -0.0355 ± 0.034 |
| ACGTCGGA | -0.0798 ± 0.0092 |
| GCTCACTA | 0.105 ± 0.0026 |
| ATTTCGCG | 0.16 ± 0.065 |
| ATTTGTTC | 0.241 ± 0.11 |
| ACACGTAC | 0.159 ± 0.044 |
| GCATGACA | 0.2006 ± 0.0015 |
| AGGGTAGA | -0.0604 ± 0.015 |
| CATCGTGG | -0.0807 ± 0.055 |
| CGTGAGCA | -0.0547 ± 0.079 |
| GACAGTAC | 0.0423 ± 0.12 |
| CCTCCCCC | -0.0244 ± 0.2 |
| TCAGTACA | -0.0447 ± 0.075 |
| CGAGGAAA | 0.0336 ± 0.072 |
| CACATGCC | 0.258 ± 0.024 |
| AAGGTCGG | -0.014 ± 0.081 |
| CCATAACC | 0.145 ± 0.0043 |
| AATATGAA | 0.279 ± 0.013 |
| ACGTGGCA | 0.33 ± 0.0069 |
| GCCGAAGC | -0.212 ± 0.034 |

| Sequence | PBM 8-mer E-score |
| --- | --- |
| ATACTATA | 0.22 ± 0.019 |
| ATAAAGCG | 0.106 ± 0.045 |
| ATGTTTGG | 0.147 ± 0.042 |
| AATGGCAT | 0.16 ± 0.14 |
| ACACATCT | 0.0507 ± 0.12 |
| CCTTCTTA | 0.0525 ± 0.12 |
| CCCACGCC | -0.00325 ± 0.11 |
| ATTAAACG | 0.255 ± 0.023 |
| CTTTCCAC | 0.196 ± 0.17 |
| TACATACA | 0.275 ± 0.015 |
| TACGTGCA | 0.126 ± 0.094 |
| ATTTACCG | 0.17 ± 0.0023 |
| CTAGGTCC | -0.172 ± 0.12 |
| GTCCTTAA | 0.063 ± 0.0053 |
| AAGAACAT | 0.2472 ± 0.0023 |
| CTGATGTA | 0.0268 ± 0.064 |
| CACATTTA | 0.143 ± 0.021 |
| CACGCGAA | 0.0737 ± 0.06 |
| CAGTCTGC | -0.0522 ± 0.01 |
| CATGGGGG | 0.0813 ± 0.1 |
| CGTAGAAA | 0.2 ± 0.024 |
| GAAAACGA | 0.0526 ± 0.057 |
| CCCCTAGA | 0.0696 ± 0.042 |
| CCTCCCAA | 0.0602 ± 0.2 |
| ATATTAGG | 0.244 ± 0.036 |

| Sequence | PBM 8-mer E-score |
| --- | --- |
| GCTCCTCC | -0.127 ± 0.14 |
| ACAAAAAT | 0.111 ± 0.084 |
| ATGTATTA | 0.225 ± 0.086 |
| CTCAACAC | 0.202 ± 0.084 |
| AGCGGAGG | -0.124 ± 0.11 |
| ATATTAAG | 0.131 ± 0.02 |
| ACTGCGCT | 0.0213 ± 0.097 |
| CCATATAA | 0.174 ± 0.02 |
| ATCATCAA | -0.0899 ± 0.0026 |
| ACCTGTCT | 0.0145 ± 0.064 |
| CCGCCGAA | -0.156 ± 0.022 |
| AAATCCAG | -0.00945 ± 0.12 |
| GGTTTGTA | -0.0081 ± 0.036 |
| GAGAAATA | 0.0631 ± 0.15 |
| CAAACAAA | 0.0821 ± 0.1 |
| AACCACAG | -0.196 ± 0.12 |
| AGCACATA | 0.0511 ± 0.0046 |
| TACATGTA | 0.308 ± 0.042 |
| AAAGGATC | -0.108 ± 0.042 |
| GCGTGGAA | 0.179 ± 0.049 |
| ACCACGCG | 0.361 ± 0.016 |
| ATTCTAAG | 0.0595 ± 0.006 |
| GTAAAACA | 0.142 ± 0.14 |
| CCGACCGC | -0.0589 ± 0.088 |
| AATGCAGG | 0.087 ± 0.07 |

| Sequence | PBM 8-mer E-score |
| --- | --- |
| ACGCCAGC | -0.269 ± 0.085 |
| GAAAAATA | 0.198 ± 0.08 |
| ACATGGGA | 0.135 ± 0.03 |
| CAATGACA | 0.184 ± 0.075 |
| CAAAACAC | 0.073 ± 0.066 |
| GATAATGA | 0.125 ± 0.072 |
| GTGATTTA | 0.27 ± 0.0069 |
| CGATATAC | 0.0759 ± 0.16 |
| CATAGGTA | 0.00152 ± 0.065 |
| AAGAAATA | 0.129 ± 0.0058 |
| ACCATATG | 0.221 ± 0.0037 |
| CAGCATGG | 0.331 ± 0.028 |
| ACGTGGCC | 0.247 ± 0.0096 |
| GCTTCCCA | -0.0247 ± 0.11 |
| CGCACCCA | 0.0267 ± 0.1 |
| GTGGGATA | 0.163 ± 0.018 |
| CAAATTCA | -0.0652 ± 0.032 |
| AAAACCTA | 0.259 ± 0.038 |
| CCATCACC | 0.144 ± 0.01 |
| AGAATAAT | 0.177 ± 0.0073 |
| ACATGTTC | 0.246 ± 0.016 |
| CTTTTGTA | 0.125 ± 0.051 |
| AATTTATG | 0.237 ± 0.005 |
| CCTTCTCA | 0.0588 ± 0.1 |
| CGCCCGGA | -0.201 ± 0.068 |

| Sequence | PBM 8-mer E-score |
| --- | --- |
| AACCAGCA | -0.0798 ± 0.12 |
| CTAAATAA | 0.119 ± 0.1 |
| ATACGCAA | 0.241 ± 0.0012 |
| ACGTGCAA | 0.3 ± 0.035 |
| ATGTTCCC | 0.0189 ± 0.083 |
| ACATATAA | 0.309 ± 0.078 |
| GCACGTGC | 0.489 ± 0.0044 |
| ATGGGCTA | 0.0445 ± 0.068 |
| GCAATGGC | 0.0112 ± 0.019 |
| AGGGCACT | -0.053 ± 0.033 |
| ATTTTCTA | 0.24 ± 0.019 |
| GACCCGAA | -0.196 ± 0.14 |
| CGATGCCC | -0.19 ± 0.045 |
| TATTATCA | 0.2 ± 0.026 |
| ACATGCGC | 0.0958 ± 0.095 |
| CTAACGCA | 0.12 ± 0.0043 |
| CAATGTAC | 0.0304 ± 0.16 |
| ACGCCTTA | -0.0494 ± 0.025 |
| GCCTCGAA | -0.199 ± 0.015 |
| CTATATGC | 0.168 ± 0.083 |
| AAGATAAC | 0.266 ± 0.045 |
| CATGTAAA | 0.203 ± 0.052 |
| ATGTGGAC | 0.238 ± 0.018 |
| AGTTATTA | 0.245 ± 0.038 |
| AGAAGCAT | 0.135 ± 0.018 |

| Sequence | PBM 8-mer E-score |
| --- | --- |
| AAAAAGGC | 0.109 ± 0.096 |
| GAGTCCCA | -0.0366 ± 0.0061 |
| GTCGTCCA | -0.159 ± 0.064 |
| AGTATACA | 0.155 ± 0.15 |
| TAAACAGA | 0.128 ± 0.15 |
| CAATAACG | 0.0031 ± 0.057 |
| CATGGTCA | 0.291 ± 0.031 |
| AACCTCAT | 0.156 ± 0.065 |
| CCACGAGG | 0.365 ± 0.052 |
| TAACGTGA | 0.125 ± 0.039 |
| TAAGGAGA | 0.0617 ± 0.054 |
| ACAAGCCA | -0.0302 ± 0.081 |
| ACATGCGG | 0.14 ± 0.056 |
| ACAAATGG | 0.196 ± 0.099 |
| AACGTACG | 0.157 ± 0.067 |
| CGTGTAAG | 0.113 ± 0.075 |
| CAACATAC | 0.112 ± 0.046 |
| CAAAACCC | 0.138 ± 0.027 |
| AATATGTG | 0.273 ± 0.036 |
| CTATTCAC | -0.0152 ± 0.017 |
| AACACGCG | 0.3 ± 0.08 |
| CCGTGCCC | -0.132 ± 0.18 |
| CACCTGAA | 0.166 ± 0.075 |
| ACCAGGGA | 0.0354 ± 0.19 |
| ACATGCCT | 0.219 ± 0.077 |

| Sequence | PBM 8-mer E-score |
| --- | --- |
| CAAACACG | 0.285 ± 0.064 |
| GGCTGGAA | -0.0381 ± 0.036 |
| GAAGAATA | 0.104 ± 0.034 |
| AATAAACC | 0.197 ± 0.028 |
| ACAAAATG | 0.3408 ± 0.0015 |
| AACATGCG | 0.221 ± 0.0062 |
| CACGCGTA | 0.165 ± 0.036 |
| CCCCCAGG | -0.289 ± 0.17 |
| CAGGTTCC | -0.228 ± 0.077 |
| CTAGACGC | -0.0678 ± 0.01 |
| AAGCACGG | 0.0974 ± 0.06 |
| ACGCACGA | 0.143 ± 0.032 |
| TAATTATA | 0.264 ± 0.11 |
| ACATTTCT | 0.152 ± 0.0081 |
| TATGTGAA | 0.254 ± 0.13 |
| ATTAATAA | 0.195 ± 0.023 |
| GTGCCTCA | -0.133 ± 0.12 |
| GATAATAA | 0.137 ± 0.092 |
| CATTATTA | 0.262 ± 0.0081 |
| AGGGCGTA | 0.122 ± 0.028 |
| CACGGTGC | 0.0526 ± 0.033 |
| AAGTGTCG | 0.0847 ± 0.052 |
| ACGTGTCC | 0.243 ± 0.037 |
| CCACGCGC | 0.152 ± 0.035 |
| CACATTCA | 0.111 ± 0.11 |

| Sequence | PBM 8-mer E-score |
| --- | --- |
| AATACAAG | 0.148 ± 0.0056 |
| ATAACATA | 0.266 ± 0.023 |
| CTTTAAAC | 0.143 ± 0.0068 |
| GCAATGTA | 0.0841 ± 0.011 |
| ACAATTGC | 0.129 ± 0.021 |
| CATAATTA | 0.236 ± 0.025 |
| AAAAGAGT | 0.0215 ± 0.025 |
| CATAATTC | -0.0543 ± 0.0058 |
| GGACTGCC | -0.0905 ± 0.19 |
| AATAATAC | 0.211 ± 0.029 |
| ACCAATAT | 0.175 ± 0.057 |
| ATCTCAAA | -0.0195 ± 0.13 |
| AGTTTCAA | -0.0849 ± 0.1 |
| CTGTGGAC | 0.0601 ± 0.14 |
| TCCGGACA | -0.0731 ± 0.033 |
| ATAAAAGG | 0.0572 ± 0.12 |
| ATTAACAG | 0.0545 ± 0.024 |
| ATGGTCTA | -0.0528 ± 0.067 |
| ACCCACGC | 0.113 ± 0.11 |
| GAACGTGA | -0.00116 ± 0.019 |
| GATATAAA | 0.0778 ± 0.026 |
| CCCGGAGC | -0.218 ± 0.06 |
